# Compound activity (PubChem)
# Only some compounds are listed: those with a hit (about 6.1% of all), similar ones and a draw of the others.
# D1 potentiator = Potentiators of Human D1 Dopamine Receptor: qHTS; AID 504651, 2011; HEK293 TREx D1 cells, calcium flux, dopamine EC20 potentiation; 360,000 compounds, 0.036% hits; potentiation, % at 10 µM; D(1A) dopamine receptor (Homo sapiens), P21728; in the data active means potentiation above about 30%; further: 0% is about no effect
# DRD3 antagonist = qHTS of D3 Dopamine Receptor Antagonist: qHTS. AID 652054, 2013. max response, negative = inhibition, %. 360,000 compounds, 2.5% hits. D3R cells, DiscoveRx beta-arrestin luminescence, antagonist mode; hits give low values. D(3) dopamine receptor (Homo sapiens), P35462; in the data active means max response below about -50%; inconclusive means no clear call, values can overlap the other calls; further: on the % scale 0 is the no-effect control and ±100 the full control effect
# Target sequence (P35462 whole entry, looked up): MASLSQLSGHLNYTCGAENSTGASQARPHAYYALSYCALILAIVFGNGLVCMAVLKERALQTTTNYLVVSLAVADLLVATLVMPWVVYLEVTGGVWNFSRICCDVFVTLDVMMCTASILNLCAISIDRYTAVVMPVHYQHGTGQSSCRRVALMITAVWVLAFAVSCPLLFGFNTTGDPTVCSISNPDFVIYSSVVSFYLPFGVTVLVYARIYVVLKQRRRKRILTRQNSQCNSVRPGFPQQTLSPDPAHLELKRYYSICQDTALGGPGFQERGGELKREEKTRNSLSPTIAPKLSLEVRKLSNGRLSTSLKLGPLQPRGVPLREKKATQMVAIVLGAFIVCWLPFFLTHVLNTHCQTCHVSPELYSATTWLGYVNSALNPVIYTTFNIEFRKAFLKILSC
#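 Cells expressing the human receptor were seeded at 1500 cells/well, incubated overnight at 37 degrees C in 5% CO2, then exposed to library compounds with dopamine controls for 90 minutes at 37 degrees C before luminescent detection.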
# D1 antagonist = Antagonist of Human D 1 Dopamine Receptor: qHTS | D(1A) dopamine receptor (Homo sapiens), P21728 | HEK293 TREx D1 cells, calcium flux, dopamine EC80; hits give low values | activity change, negative = inhibition, % at 10 µM | 360,000 compounds, 3.2% hits; in the data active means activity change below about -30%; further: on the % scale 0 is the no-effect control and ±100 the full control effect
#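 Antagonism measured as reduced calcium response to an EC80 dopamine addition following 180 s compound pre-read; cells were inducible HEK293 Trex D1 plated overnight at 30 C, read kinetically at 1 cycle/sec.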
# D1 ag = Allosteric Agonists of the Human D1 Dopamine Receptor: qHTS; D(1A) dopamine receptor (Homo sapiens), P21728; HEK293 T-REx D1 cells, calcium flux, agonist mode; activation, % at 2 µM; 360,000 compounds, 1% hits; AID 504660, 2011; in the data active means activation above about 30%; further: 0% is about no effect
#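 Agonism was scored from calcium flux recorded over 180 s (1 read/s) after pintool compound addition, following a 10-cycle baseline. Cells were inducible force-coupled HEK293 TREx D1, plated overnight at 30 C and loaded with no-wash calcium dye.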
# DRD3 agonist = qHTS of D3 Dopamine Receptor Agonist: qHTS; D(3) dopamine receptor (Homo sapiens), P35462; D3R DiscoveRx beta-arrestin cells, luminescence, 90 min; max activation, %; 410,000 compounds, 0.58% hits; AID 652048, 2013; in the data active means max activation above about 30%; further: 0% is about no effect
#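 Agonist mode: compounds and dopamine controls were applied to plated cells for 90 min at 37 degrees C after an overnight attachment at 1500 cells/well. Luminescent read-out followed 30 - 60 minutes at room temperature with DiscoveRx detection reagent.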
# * hit, by the source's call; ? = inconclusive; nt = not tested or not shown; ! = repeats disagree.
SMILES,D1 potentiator,DRD3 antagonist,D1 antagonist,D1 ag,DRD3 agonist
N#Cc1c(NC(=O)c2ccccc2Cl)n(Cc2ccccc2)c2nc3ccccc3nc12,-4,?,-16,14,-3
CC(=O)c1c(C(=O)O)[nH]c(C(=O)O)c1C,-2,13,-2,-3,-1
CCCCCCCCCCC(=O)NNC(=O)c1c(O)c2ccccc2n(CC)c1=O,-9,nt,4,0,nt
Cc1cc(C)n(S(=O)(=O)c2ccc(C)c(C)c2C)n1,-2,3,-8,2,-1
CCOc1ccc(N2CC(c3nc(-c4cc(OC)c(OC)c(OC)c4)no3)CC2=O)cc1 (centres undefined),-5,nt,-2,-1,2
COc1ccc(CCC(=O)Nc2ccc(-c3noc(-c4ccc(OC)c(OC)c4)n3)cc2)cc1,0,48,-12,10,26
Cc1cccc(NC(=O)CSc2nc(=O)n(Cc3cccnc3)c3c2CCC3)c1,-2,nt,nt,-3,4
CCCCOCCCNC(=O)C[C@@H]1C[C@@]2(C(=O)OC)CCCCC=C2N(CCc2ccc(OC)c(OC)c2)C1=O,nt,-6,nt,nt,5
COCCNc1ccc2cc(S(=O)(=O)N3CCCCC3)ccc2n1,-1,nt,-7,1,2
O=C(NCCCCO)c1c(-c2ccccc2)oc2c1C(OCCCCCO)CCC2 (centres undefined),nt,-13,nt,nt,-2
CCOCc1cc(CN2CCN(c3cccc(Cl)c3)CC2)c(O)c2ncccc12,0,nt,3,6,-18
O=C(NNS(=O)(=O)c1ccccc1)c1ccc(F)cc1,-9,-10,2,2,3
COc1ccccc1CNC(=O)C1CCN(Cc2nc(-c3cccc(Cl)c3)oc2C)CC1,-6,?,-1,34*,-6
CC(C)C(=O)Nc1ccc(NC(=O)c2ccc([N+](=O)[O-])cc2Cl)cc1,-4,-23,-59*,3,-2
Cc1ccccc1CC1CCN(CCCNC(=O)Nc2ccccc2)CC1,-7,-83*,-16,12,-5
O=S1(=O)C[C@H]2NC(=S)N(c3ccccc3)[C@H]2C1,-6,6,-14,2,13
CCOCCN(C(=O)c1ccccc1Cl)c1cccc(C)c1C,-9,-10,-38*,0,-3
CCCCOC(=O)c1cccc(NC(=O)c2cc3ccccc3o2)c1,-3,nt,-4,30*,-13
Cc1ccc(N(Cc2ccccc2)C(=O)CN2C(=O)NC3(CCCC3)C2=O)cc1,-1,-1,5,-1,5
O=c1c2cc(Cl)ccc2nc(-c2ccc(Cl)c(Cl)c2)n1O,-10,-6,-45*,88*,7
CN(Cc1ccccc1)C(=O)c1nc2ccccn2c1CNCCCOc1cccnc1,-5,-56*,6,2,-16
Cc1cc2cc(C(c3nnnn3CC3CCCO3)N3CCCc4ccccc43)c(=O)[nH]c2cc1C (centres undefined),-6,?,0,4,13
Cc1nc2scc(C)n2c(=O)c1S(=O)(=O)Nc1cccc(O)c1,-5,nt,-48*,4,2
CCN(CC)c1ccc(/C=N/N2CCN(Cc3ccc(C)cc3)CC2)c(O)c1,1,-59*,1,1,-67
Cc1cccn2c(=O)cc(CSc3nnc(NC(=O)c4ccc(F)cc4)s3)nc12,0,nt,-3,0,-6
SMILES,D1 potentiator,DRD3 antagonist,D1 antagonist,D1 ag,DRD3 agonist
COc1cc(/C=c2\s/c(=C(/C#N)C(=O)N3CCCC3)n(-c3ccccc3)c2=O)ccc1O,0,0,0,138*,2
Cc1ccc(SCC(=O)Nc2cc([N+](=O)[O-])ccc2O)cc1,-10,-18,-26,30*,-4
Cc1ccc(OCC(O)CN2CCc3ccccc3C2)c(C)c1 (centres undefined),-4,-104*,-6,3,-19
CC(C)Cn1cc(C(=O)NCCCN2CCC(C)CC2)c2c3ccccc3n(C)c2c1=O,nt,-83*,nt,nt,-42
COc1ccc(CCN(C)CCc2ccc(OC)c(OC)c2)cc1OC,nt,-21,nt,nt,-65
CC(=O)Nc1ccc(CN2CCCCCCC2)cc1,-6,?,-16,3,-3
C=C1CSc2nc3ccccc3c(=O)n21,-5,-55*,-19,0,7
COc1ccc(Cn2c(=O)c3cccnc3n(Cc3ccc([N+](=O)[O-])cc3)c2=O)cc1,-1,0,3,16,3
O=C(CCCN1C(=O)/C(=C\c2cccs2)SC1=S)Nc1ccc(O)cc1,-2,-1,-33*,4,-3
O=C(CSc1nc2ccsc2c(=O)n1NC(=O)c1ccccc1)NCc1ccco1,0,24,3,0,2
N#Cc1ccc(OCC(=O)OCC(=O)NCCC2=CCCCC2)cc1,-11,5,-12,-1,5
CCc1ccccc1N(CC)C(=O)CCc1nc(-c2ccc(C)cc2)no1,-7,-1,-3,34*,5
COc1ccc(Br)cc1/C=N/Nc1cccc(C(=O)O)c1,3,10,2,2,-3
Cc1cccc(NC(=O)CSc2nc(-c3cccs3)cc(C(F)(F)F)c2C#N)c1,1,nt,4,12,-6
CN1CCN(c2ccc(CNC(=O)C3Cc4c(-c5cccc(F)c5)ccnc4O3)cc2)CC1 (centres undefined),nt,-56*,nt,nt,-13
CCCCCCSc1nsc(NC(=O)CCC)n1,3,-3,-39*,13,2
O=C1CC(c2ccccc2)c2ccc(O)cc2O1 (centres undefined),-3,-1,-7,6,-5
CC1CC(C)CN(C(=O)COC(=O)c2cncc(Br)c2)C1 (centres undefined),nt,-3,nt,nt,0
COCCn1c(SCC(=O)c2ccc(Cl)cc2)nnc1C(C)C,-3,-70*,9,2,-1
COc1ccc(-n2c(=O)c3c4c(sc3n3c(SC(C)C)nnc23)COC(C(C)C)C4)cc1 (centres undefined),-2,nt,2,-1,5
CCCc1ccc(C(O)c2ncc(-c3cccc(F)c3)[nH]2)cc1 (centres undefined),nt,18,nt,nt,-1
CN(C)CCCNC(=O)c1ccc(-c2nc(-c3ccc(Cl)cc3)cs2)cc1,-13,-8,-59*,13,-3
Cc1nc2c(-c3ccccc3)c[nH]n2c(=O)c1Cc1ccccc1,nt,-9,-20,36*,-5
O=C1CC(c2ccccc2)=NN1c1nc(-c2ccccc2)cs1,13,14,-24,1,47*
